Unmarked numbers belong to inactive results.
Compound: C#CCNC(=O)CCSSCCC(=O)NCCc1ccc(C=O)c(C=O)c1
Experiment: lysine labeling ratio R10:1 (500 µM / 50 µM probe), SILAC-ABPP in living cells; higher = lower intrinsic lysine reactivity toward the probe, active = 2 or less
Conditions: HeLa; probe concentrations 500 vs 50 µM
Procedure, shortened: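 For each lysine, R is the median over forward and reverse replicates of the filtered median MS1 peptide ratio of high probe to low probe. The probe, an alkyne-tagged, disulfide-linked lysine probe, was given at 500 µM or 50 µM to living SILAC light and heavy HeLa cells in PBS at room temperature, with label swaps. Values are capped at 20.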

UniProt P35579, sequence (P35579 whole entry): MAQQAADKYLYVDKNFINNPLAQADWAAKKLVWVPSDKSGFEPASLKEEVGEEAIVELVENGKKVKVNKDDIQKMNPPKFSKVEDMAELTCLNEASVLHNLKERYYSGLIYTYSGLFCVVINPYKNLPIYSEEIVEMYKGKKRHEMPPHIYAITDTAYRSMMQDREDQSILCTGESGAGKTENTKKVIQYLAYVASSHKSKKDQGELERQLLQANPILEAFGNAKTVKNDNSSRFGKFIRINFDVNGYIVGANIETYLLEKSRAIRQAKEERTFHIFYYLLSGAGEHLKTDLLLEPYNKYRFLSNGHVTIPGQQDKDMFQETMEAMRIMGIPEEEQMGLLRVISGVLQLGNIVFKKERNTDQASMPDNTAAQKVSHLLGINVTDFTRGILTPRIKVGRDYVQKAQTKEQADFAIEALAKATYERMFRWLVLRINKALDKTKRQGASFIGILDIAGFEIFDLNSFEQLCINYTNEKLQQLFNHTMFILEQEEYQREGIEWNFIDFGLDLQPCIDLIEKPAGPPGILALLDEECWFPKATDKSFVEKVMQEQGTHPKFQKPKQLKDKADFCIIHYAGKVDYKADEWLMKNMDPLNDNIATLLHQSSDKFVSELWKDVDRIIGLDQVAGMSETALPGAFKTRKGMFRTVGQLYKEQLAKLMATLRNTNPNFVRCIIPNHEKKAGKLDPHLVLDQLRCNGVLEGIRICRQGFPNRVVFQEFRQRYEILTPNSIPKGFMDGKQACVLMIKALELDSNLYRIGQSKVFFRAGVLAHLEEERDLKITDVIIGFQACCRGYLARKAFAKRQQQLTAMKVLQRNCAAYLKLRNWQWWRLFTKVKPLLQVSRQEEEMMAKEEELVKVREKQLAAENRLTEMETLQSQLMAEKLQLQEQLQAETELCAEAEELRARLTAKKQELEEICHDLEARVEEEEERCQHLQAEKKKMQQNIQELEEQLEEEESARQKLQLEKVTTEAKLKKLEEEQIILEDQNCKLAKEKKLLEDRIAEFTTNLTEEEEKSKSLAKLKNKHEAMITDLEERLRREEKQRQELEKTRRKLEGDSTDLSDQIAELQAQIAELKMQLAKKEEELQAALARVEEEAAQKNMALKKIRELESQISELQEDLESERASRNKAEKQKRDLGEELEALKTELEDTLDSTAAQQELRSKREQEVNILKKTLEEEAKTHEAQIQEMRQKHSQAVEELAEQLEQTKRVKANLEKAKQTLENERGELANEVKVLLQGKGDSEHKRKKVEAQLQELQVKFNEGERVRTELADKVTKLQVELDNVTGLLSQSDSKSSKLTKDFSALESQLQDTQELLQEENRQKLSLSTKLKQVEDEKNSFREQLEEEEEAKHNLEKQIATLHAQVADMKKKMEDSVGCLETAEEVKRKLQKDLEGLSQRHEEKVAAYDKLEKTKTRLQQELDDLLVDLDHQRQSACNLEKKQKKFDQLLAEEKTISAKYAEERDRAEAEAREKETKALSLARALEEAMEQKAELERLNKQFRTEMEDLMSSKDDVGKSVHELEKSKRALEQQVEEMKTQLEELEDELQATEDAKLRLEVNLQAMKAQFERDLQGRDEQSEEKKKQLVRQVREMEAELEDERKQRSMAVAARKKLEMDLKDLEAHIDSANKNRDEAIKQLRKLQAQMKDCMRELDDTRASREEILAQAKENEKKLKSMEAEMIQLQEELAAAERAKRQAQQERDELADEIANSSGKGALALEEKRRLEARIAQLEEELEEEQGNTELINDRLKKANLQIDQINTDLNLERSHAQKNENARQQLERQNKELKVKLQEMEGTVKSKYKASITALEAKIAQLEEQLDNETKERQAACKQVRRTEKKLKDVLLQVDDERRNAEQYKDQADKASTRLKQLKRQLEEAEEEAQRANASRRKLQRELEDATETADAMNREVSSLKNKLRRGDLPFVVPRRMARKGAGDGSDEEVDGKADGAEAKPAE
UniProt Q13813, sequence (Q13813 whole entry): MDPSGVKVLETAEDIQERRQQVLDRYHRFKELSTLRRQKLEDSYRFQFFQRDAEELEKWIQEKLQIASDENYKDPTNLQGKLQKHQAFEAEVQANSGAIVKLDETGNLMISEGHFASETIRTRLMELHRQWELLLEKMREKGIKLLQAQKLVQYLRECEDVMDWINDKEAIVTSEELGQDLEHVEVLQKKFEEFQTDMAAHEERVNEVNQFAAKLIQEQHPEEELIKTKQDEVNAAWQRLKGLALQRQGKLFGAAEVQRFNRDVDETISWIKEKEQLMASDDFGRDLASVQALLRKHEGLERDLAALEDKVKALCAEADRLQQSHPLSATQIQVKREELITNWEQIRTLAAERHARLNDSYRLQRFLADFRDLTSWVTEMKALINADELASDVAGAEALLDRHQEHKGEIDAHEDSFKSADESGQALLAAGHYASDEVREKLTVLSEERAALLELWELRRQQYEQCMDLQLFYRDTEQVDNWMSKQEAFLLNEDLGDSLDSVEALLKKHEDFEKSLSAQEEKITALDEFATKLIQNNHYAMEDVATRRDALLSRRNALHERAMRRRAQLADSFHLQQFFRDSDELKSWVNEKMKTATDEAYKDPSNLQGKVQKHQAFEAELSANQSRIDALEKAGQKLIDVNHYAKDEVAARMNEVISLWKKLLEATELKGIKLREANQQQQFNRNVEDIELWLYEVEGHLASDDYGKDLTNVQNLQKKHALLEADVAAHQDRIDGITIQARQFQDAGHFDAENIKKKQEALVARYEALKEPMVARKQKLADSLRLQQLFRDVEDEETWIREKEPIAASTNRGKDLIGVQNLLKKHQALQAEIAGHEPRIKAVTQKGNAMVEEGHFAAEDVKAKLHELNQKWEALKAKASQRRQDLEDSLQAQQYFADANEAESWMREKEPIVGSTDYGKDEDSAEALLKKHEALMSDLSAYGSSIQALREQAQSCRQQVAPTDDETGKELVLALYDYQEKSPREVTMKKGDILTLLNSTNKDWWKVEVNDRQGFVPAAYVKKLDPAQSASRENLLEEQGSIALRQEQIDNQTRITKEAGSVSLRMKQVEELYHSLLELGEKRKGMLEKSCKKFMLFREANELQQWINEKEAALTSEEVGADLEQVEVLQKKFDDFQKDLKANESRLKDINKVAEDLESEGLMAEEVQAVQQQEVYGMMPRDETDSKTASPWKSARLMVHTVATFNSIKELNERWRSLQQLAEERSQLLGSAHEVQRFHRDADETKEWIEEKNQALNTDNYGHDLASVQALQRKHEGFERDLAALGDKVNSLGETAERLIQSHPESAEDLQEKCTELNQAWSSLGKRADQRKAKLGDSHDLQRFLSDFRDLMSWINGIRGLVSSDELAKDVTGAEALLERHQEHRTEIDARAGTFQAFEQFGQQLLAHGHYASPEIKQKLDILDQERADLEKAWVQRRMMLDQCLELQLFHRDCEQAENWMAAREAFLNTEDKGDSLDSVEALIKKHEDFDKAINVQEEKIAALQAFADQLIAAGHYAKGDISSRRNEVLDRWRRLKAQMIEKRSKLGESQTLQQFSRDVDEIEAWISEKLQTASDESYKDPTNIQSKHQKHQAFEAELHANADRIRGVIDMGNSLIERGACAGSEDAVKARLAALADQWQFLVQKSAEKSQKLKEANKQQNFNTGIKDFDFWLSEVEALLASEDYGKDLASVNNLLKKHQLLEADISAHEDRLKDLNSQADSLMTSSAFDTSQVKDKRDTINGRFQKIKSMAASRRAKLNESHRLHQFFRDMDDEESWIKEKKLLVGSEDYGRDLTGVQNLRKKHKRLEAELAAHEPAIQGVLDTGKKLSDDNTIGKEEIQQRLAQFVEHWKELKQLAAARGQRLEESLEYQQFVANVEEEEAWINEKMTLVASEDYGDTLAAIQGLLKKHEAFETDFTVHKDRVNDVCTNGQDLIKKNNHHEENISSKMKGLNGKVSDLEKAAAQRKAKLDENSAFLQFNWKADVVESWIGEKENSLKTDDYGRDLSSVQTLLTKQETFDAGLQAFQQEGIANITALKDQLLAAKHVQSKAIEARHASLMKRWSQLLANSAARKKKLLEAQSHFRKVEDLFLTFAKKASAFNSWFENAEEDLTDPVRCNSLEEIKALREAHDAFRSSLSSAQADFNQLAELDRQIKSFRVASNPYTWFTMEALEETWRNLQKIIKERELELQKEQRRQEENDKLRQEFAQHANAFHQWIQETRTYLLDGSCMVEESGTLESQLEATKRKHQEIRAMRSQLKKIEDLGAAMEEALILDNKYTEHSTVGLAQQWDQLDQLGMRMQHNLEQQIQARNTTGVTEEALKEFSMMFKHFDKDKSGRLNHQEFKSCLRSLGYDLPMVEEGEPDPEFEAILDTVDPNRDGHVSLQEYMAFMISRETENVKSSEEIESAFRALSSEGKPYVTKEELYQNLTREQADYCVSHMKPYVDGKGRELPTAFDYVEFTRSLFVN
UniProt P25685, sequence (P25685 whole entry): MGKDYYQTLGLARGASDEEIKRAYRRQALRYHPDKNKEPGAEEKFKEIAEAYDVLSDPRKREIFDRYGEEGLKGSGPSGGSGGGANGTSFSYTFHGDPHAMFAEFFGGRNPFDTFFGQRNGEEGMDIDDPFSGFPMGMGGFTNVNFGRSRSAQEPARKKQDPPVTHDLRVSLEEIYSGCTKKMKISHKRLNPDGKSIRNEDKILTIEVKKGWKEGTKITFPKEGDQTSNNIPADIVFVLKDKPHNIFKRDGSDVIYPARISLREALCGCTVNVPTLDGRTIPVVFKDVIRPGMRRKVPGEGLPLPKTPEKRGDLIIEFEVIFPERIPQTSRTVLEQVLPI
UniProt P60981, sequence (P60981 whole entry): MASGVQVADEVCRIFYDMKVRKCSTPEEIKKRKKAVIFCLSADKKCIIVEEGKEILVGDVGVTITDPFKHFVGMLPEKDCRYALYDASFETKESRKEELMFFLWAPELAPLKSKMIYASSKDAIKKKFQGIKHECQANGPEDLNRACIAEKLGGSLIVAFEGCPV

Target	lysine labeling ratio R10:1
SPTAN1 (lysine site: K441) (UniProt Q13813)	2.17
GPC1 (lysine site: K363) (UniProt P35052)	7.78
INSR (lysine site: K476) (UniProt P06213)	1.75 (active)
LAMC1 (lysine site: K1039) (UniProt P11047)	3.94
MET (lysine site: K599) (UniProt P08581)	1.67 (active)
UniProt P62888 (lysine site: K9)	2.95
UniProt P08727 (lysine site: K168)	4.76
MSN (lysine site: K412) (UniProt P26038)	3.35
IQGAP1 (lysine site: K104) (UniProt P46940)	2.32
THRAP3 (lysine site: K486) (UniProt Q9Y2W1)	1.7 (active)
PTK7 (lysine site: K518) (UniProt Q13308)	1.76 (active)
UniProt Q15149 (lysine site: K2047)	0.91 (active)
TGFBR3 (lysine site: K672) (UniProt Q03167)	0.83 (active)
HEG1 (lysine site: K1073) (UniProt Q9ULI3)	3.38
ANXA2 (lysine site: K279) (UniProt P07355)	5.78
SPTAN1 (lysine site: K1546) (UniProt Q13813)	0.8 (active)
UniProt Q15149 (lysine site: K2318)	4.26
VIM (lysine site: K439) (UniProt P08670)	8.7
DNAJB1 (lysine site: K21) (UniProt P25685)	1 (active)
TKT (lysine site: K538) (UniProt P29401)	1.86 (active)
DSTN (lysine site: K19) (UniProt P60981)	1.87 (active)
PPP2CA (lysine site: K41) (UniProt P67775)	1.68 (active)
ROBO1 (lysine site: K503) (UniProt Q9Y6N7)	7.35

Target	lysine labeling ratio R10:1
CKAP4 (lysine site: K301) (UniProt Q07065)	2.85
ERP29 (lysine site: K137) (UniProt P30040)	6.12
PSEN1 (lysine site: K109) (UniProt P49768)	2.61
UniProt P62269 (lysine site: K54)	1.41 (active)
MYH9 (lysine site: K1246) (UniProt P35579)	0.944 (active)
ITGAV (lysine site: K446) (UniProt P06756)	2.59
EEF2 (lysine site: K426) (UniProt P13639)	3.49
B4GAT1 (lysine site: K60) (UniProt O43505)	7.79
PDCD6IP (lysine site: K690) (UniProt Q8WUM4)	2.89
UniProt P04439 (lysine site: K92)	3.31
HMGN2 (lysine site: K16) (UniProt P05204)	1.78 (active)
TFRC (lysine site: K673) (UniProt P02786)	3
NRP1 (lysine site: K231) (UniProt O14786)	5.85
PIEZO1 (lysine site: K2372) (UniProt Q92508)	1.09 (active)
MYH9 (lysine site: K1845) (UniProt P35579)	1.57 (active)
GALNT2 (lysine site: K509) (UniProt Q10471)	3.5
KIRREL (lysine site: K410) (UniProt Q96J84)	2.51
DSG2 (lysine site: K451) (UniProt Q14126)	0.823 (active)
SPTBN1 (lysine site: K497) (UniProt Q01082)	2.59
PDIA3 (lysine site: K274) (UniProt P30101)	3.59
HNRNPC (lysine site: K170) (UniProt P07910)	2.35
DDX5 (lysine site: K236) (UniProt P17844)	2.34
IARS (lysine site: K641) (UniProt P41252)	1.71 (active)

Reference: the supplement of paper PMC11001985
